Data from the supplement of paper PMC8728848.
The entries come from a sample that favours the strongest signals as a whole.

Columns and labels:
Test in all cases: glycan array binding signal (z-score within array); higher = stronger binding
Conditions in all cases: glycan notation: IUPAC condensed, linker removed
[1] = molecular target: GlcNAc(b1-4)GlcNAc(b1-4)GlcNAc(b1-4)GlcNAc(b1-4)GlcNAc(b1-4)GlcNAc
In short: (§1)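 Glycan array binding is given as a within-array Z-score, which can be read as non-binding when negative. The arrays, 3228 of them, came from the Consortium for Functional Glycomics database and were retained only where the protein sequence was available. Z-scores were averaged across arrays of the same protein sequence at different concentrations or buffers and across linkers.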

Kdn(a2-3)Gal(b1-3)GalNAc = molecular target: Kdn(a2-3)Gal(b1-3)GalNAc
In short: as §1

[2] = molecular target: Man(a1-2)Man(a1-3)[Man(a1-2)Man(a1-6)]Man(a1-6)[Man(a1-2)Man(a1-2)Man(a1-3)]Man(b1-4)GlcNAc(b1-4)GlcNAc
In short: as §1

MurNAc(b1-4)GlcNAc = molecular target: MurNAc(b1-4)GlcNAc
In short: as §1

Neu5Ac(a2-3)Gal(b1-4)Glc = molecular target: Neu5Ac(a2-3)Gal(b1-4)Glc
In short: as §1

[3] = molecular target: Neu5Ac(a2-3)Gal(b1-4)GlcNAc(b1-2)Man
In short: as §1

[4] = molecular target: Neu5Ac(a2-3)Gal(b1-4)GlcNAc(b1-2)Man(a1-3)[Neu5Ac(a2-3)Gal(b1-4)GlcNAc(b1-2)Man(a1-6)]Man(b1-4)GlcNAc(b1-4)[Fuc(a1-6)]GlcNAc
In short: as §1

[5] = molecular target: Neu5Ac(a2-3)Gal(b1-4)GlcNAc(b1-3)Gal
In short: as §1

[6] = molecular target: Neu5Ac(a2-3)Gal(b1-4)GlcNAc(b1-3)Gal(b1-4)GlcNAc(b1-3)Gal(b1-4)GlcNAc(b1-2)Man(a1-3)[Neu5Ac(a2-3)Gal(b1-4)GlcNAc(b1-3)Gal(b1-4)GlcNAc(b1-3)Gal(b1-4)GlcNAc(b1-2)Man(a1-6)]GalNAc
In short: as §1

[7] = molecular target: Neu5Ac(a2-3)Gal(b1-4)GlcNAc(b1-3)Gal(b1-4)[Fuc(a1-3)]GlcNAc
In short: as §1

[8] = molecular target: Neu5Ac(a2-3)Gal(b1-4)[Fuc(a1-3)]GlcNAc(b1-3)Gal(b1-4)GlcNAc
In short: as §1

Neu5Ac(a2-3)GalNAc = molecular target: Neu5Ac(a2-3)GalNAc
In short: as §1

[9] = molecular target: Neu5Ac(a2-6)Gal(b1-4)GlcNAc(b1-2)Man(a1-3)[GlcNAc(b1-4)][Neu5Ac(a2-6)Gal(b1-4)GlcNAc(b1-2)Man(a1-6)]Man(b1-4)GlcNAc(b1-4)GlcNAc
In short: as §1

[10] = molecular target: Neu5Ac(a2-6)Gal(b1-4)GlcNAc(b1-2)Man(a1-3)[Man(a1-6)]Man(b1-4)GlcNAc(b1-4)GlcNAc
In short: as §1

[11] = molecular target: Neu5Ac(a2-6)GlcNAc(b1-4)GlcNAc
In short: as §1

[12] = molecular target: Neu5Ac(a2-8)Neu5Ac(a2-3)[Gal(b1-3)GalNAc(b1-4)]Gal(b1-4)Glc
In short: as §1

[13] = molecular target: Neu5Ac(a2-8)Neu5Ac(a2-8)Neu5Ac(a2-8)Neu5Ac(a2-3)[GalNAc(b1-4)]Gal(b1-4)Glc
In short: as §1

[14] = molecular target: Neu5Ac(b2-6)Gal(b1-4)GlcNAc
In short: as §1

[15] = molecular target: Neu5Gc(a2-6)Gal(b1-4)GlcNAc
In short: as §1

[16] = molecular target: Neu5Gc(a2-8)Neu5Gc(a2-3)Gal(b1-4)GlcNAc
In short: as §1

[17] = molecular target: Neu5Gc(a2-8)Neu5Gc(a2-3)Gal(b1-4)GlcNAc(b1-3)Gal(b1-4)GlcNAc
In short: as §1

B1: Vd2LysM (Verticillium dahliae) (protein)
chain: YRRTCSHTGKGEGWYIIRRGDNFNAVAADFCTSTNVLTEWNHISTITDNMVNTKIKVPCRWNAGKQRDCLKDQKSSNGWYHIVSGDELKDIAYDFCTTSGSLAGMNGISNPDYIKANTDIVVPCSWN
glycan array binding signal (z-score) [1]: 4.42 | glycan array binding signal (z-score) (Kdn(a2-3)Gal(b1-3)GalNAc): 1.25 | glycan array binding signal (z-score) [2]: 2.21 | glycan array binding signal (z-score) (MurNAc(b1-4)GlcNAc): -0.26 | glycan array binding signal (z-score) (Neu5Ac(a2-3)Gal(b1-4)Glc): 0.49 | glycan array binding signal (z-score) [3]: -0.481 | glycan array binding signal (z-score) [4]: 1.14 | glycan array binding signal (z-score) [5]: -0.599 | glycan array binding signal (z-score) [6]: 2.35 | glycan array binding signal (z-score) [7]: -0.732 | glycan array binding signal (z-score) [8]: -0.125 | glycan array binding signal (z-score) (Neu5Ac(a2-3)GalNAc): 0.096 | glycan array binding signal (z-score) [9]: -0.761 | glycan array binding signal (z-score) [10]: -0.322 | glycan array binding signal (z-score) [11]: 0.619 | glycan array binding signal (z-score) [12]: 0.198 | glycan array binding signal (z-score) [13]: 1.71 | glycan array binding signal (z-score) [14]: 0.512 | glycan array binding signal (z-score) [15]: 0.437 | glycan array binding signal (z-score) [16]: 2.17 | glycan array binding signal (z-score) [17]: 0.317
